Test [1] relates to Human papillomavirus type 1a protein E7 (residues 44-93). The test is described as follows: HPV1a E7 fragment binders on microarrays, primary screen, biochemical, small-molecule microarray, residues 44-93, 635 nm fluorescence (AID 1108).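 Further: E7 fragment applied at 1 µg/mL in TBST for 1 h at 4 C; score combines spot fluorescence with its signal to noise ratio.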 The conditions noted are these: small-molecule microarray binding, fluorescence 635 nm; higher = more signal.
A short description of test [2]: modulators of HCV replicon luciferase signal, primary screen, HCV replication inhibitor project, Huh7 cells, luciferase reporter (AID 1109).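 Further: huh7 hepatoma cells harbouring a luciferase neomycin HCV replicon reporter; luciferase luminescence as measure of HCV replicon replication; test concentration not given here.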 To be noted: 48 h, higher = more signal. (A replicon is a self-replicating genome or part of one, used to study replication in cells.)
The target of test [3] is Left-right determination factor 2 (Homo sapiens) (UniProt O00292). In words: LEFTY2 binders on small-molecule microarrays, primary screen, biochemical, small-molecule microarray, 635 nm fluorescence scan (AID 1110). To be noted: LEFTY2 binding, higher = more signal.
Chain of Left-right determination factor 2 (Homo sapiens) (O00292 whole entry, looked up): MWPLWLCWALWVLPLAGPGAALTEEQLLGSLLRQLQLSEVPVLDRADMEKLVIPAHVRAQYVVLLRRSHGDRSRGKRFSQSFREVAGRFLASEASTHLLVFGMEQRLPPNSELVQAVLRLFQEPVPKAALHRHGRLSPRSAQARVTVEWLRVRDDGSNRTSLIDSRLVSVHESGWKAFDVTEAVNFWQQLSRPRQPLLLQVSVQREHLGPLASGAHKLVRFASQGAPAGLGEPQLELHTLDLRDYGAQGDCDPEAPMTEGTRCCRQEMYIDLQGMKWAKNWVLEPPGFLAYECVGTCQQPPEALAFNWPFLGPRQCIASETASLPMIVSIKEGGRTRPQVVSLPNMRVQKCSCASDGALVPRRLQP
Test [4] deals with Calmodulin-1 (Homo sapiens) (UniProt P0DP23). The test is described as follows: CALM1 binders on microarrays, EGTA buffer, profiling panel, biochemical, small-molecule microarray, Cy5-labelled CALM1 (AID 1111).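 Further: labelled calmodulin applied in Tris saline Tween buffer holding calcium plus EGTA and DTT.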 The conditions noted are these: Cy5-CALM1 binding fluorescence, higher = more signal.
Test [5] shares this target. The test is described as follows: calcium-bound CALM1 binders on microarrays, profiling panel, artefact control for SMM control-protein annotation, biochemical, small-molecule microarray, Cy5-labelled CALM1, plus calcium (AID 1112).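 Further: score merges spot fluorescence with signal to noise from triplicate slides.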 To be noted: Cy5-CALM1 binding fluorescence, higher = more signal.
A short description of test [6]: small-molecule microarray binders of probe aWnt5a, primary screen, biochemical, biotinylated probe, 635/667 nm fluorescence (AID 1113).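 Further: score merges 667 nm fluorescence intensity with signal-to-noise per printed feature.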 To be noted: higher = more signal.
Test [7] is described as follows: small-molecule microarray binders of probe aShh, primary screen, biochemical, biotinylated probe, 635/667 nm fluorescence (AID 1114).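 Further: probe is biotin-labelled aShh protein from a stem cell growth factor screen; measures binding of labelled protein to compounds printed on the slide; score merges feature fluorescence at 667 nm with signal-to-noise.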 To be noted: higher = more signal.
Test [8] is described as follows: small-molecule microarray binders of probe aNog, primary screen, biochemical, biotinylated probe, 635/667 nm fluorescence (AID 1115).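 Further: probe is biotinylated aNog protein used at 0.15 µg/mL for 1 h at 4 C; z-score combines 667 nm fluorescence of each spot with its signal to noise.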 To be noted: higher = more signal.
Test [9] addresses Torsin-1A-interacting protein 1 (Homo sapiens) (UniProt Q5JTV8). In words: LAP1 binders from COS7 cell lysate, primary screen, small-molecule microarray, 635/667 nm fluorescence (AID 1116). To be noted: COS7-hLAP1 lysate binding, 635 nm fluorescence, higher = more signal.
In test [10] the target is Alpha-bungarotoxin (Bungarus multicinctus) (UniProt P60615). In words: alpha-bungarotoxin binders on microarray, profiling panel, artefact control for SMM control protein annotation, biochemical, small-molecule microarray, Alexa647 label, 635/667 nm fluorescence (AID 1117). The conditions noted are these: alpha-BTX-A647 binding fluorescence, higher = more signal.
Chain of Alpha-bungarotoxin (Bungarus multicinctus) (P60615 whole entry, looked up): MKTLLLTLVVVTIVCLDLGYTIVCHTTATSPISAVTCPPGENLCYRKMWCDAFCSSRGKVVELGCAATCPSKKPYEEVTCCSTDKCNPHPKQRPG
Test [11] addresses Albumin (Bos taurus) (UniProt P02769). The test is described as follows: bovine serum albumin binders on microarray, profiling panel, artefact control for SMM control protein annotation, biochemical, small-molecule microarray, Alexa647 label, 635/667 nm fluorescence (AID 1118).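 Further: score merges 667 nm emission intensity and signal-to-noise per printed compound spot.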 The conditions noted are these: BSA-A647 binding, fluorescence 635 nm, higher = more signal.
The nature of test [12]: small-molecule microarray binders of probe aXIP, primary screen, biochemical, NeuroSMM set, 635/667 nm fluorescence (AID 1119).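 Further: probe is the protein aXip251-270 applied at 1 µg/mL to compound-printed slides; binding of probe to printed compounds measured as 667 nm fluorescence plus signal to noise.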 The conditions noted are these: higher = more signal, called active from +8 up or from −8 down.
A short description of test [13]: small-molecule binders of probe aNOTCH3, primary screen, biochemical, small-molecule microarray, 635/667 nm fluorescence (AID 1120).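 Further: probe is a biotin-tagged antibody raised against NOTCH3 rather than NOTCH3 protein; score merges spot fluorescence near 667 nm with spot signal to noise.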 The conditions noted are these: higher = more signal.
A short description of test [14]: small-molecule binders of probe aNOTCH2, primary screen, biochemical, small-molecule microarray, 635/667 nm fluorescence (AID 1121).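 Further: score merges feature fluorescence read at 667 nm with its signal to noise.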 To be noted: higher = more signal.
The target of test [15] is Carbonic anhydrase 2 (Homo sapiens) (UniProt P00918). The test is described as follows: CAII small-molecule binders, profiling panel, biochemical, small-molecule microarray, Alexa647-labelled CAII (AID 1122). To be noted: CAII-A647 binding fluorescence, higher = more signal.
The nature of test [16]: COS7 lysate on small-molecule microarray, probe aHis, 635 nm (AID 1123).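 Further: z-score combines 667nm fluorescence intensity with signal-to-noise per printed compound spot.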 To be noted: COS7 cell lysate, fluorescence, higher = more signal.
The nature of test [17]: compound binding in COS7 lysate, probe aLAP1, primary screen, cell lysate, small-molecule microarray (AID 1124).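 Further: lysate comes from COS7 cells expressing LAP1 and is applied at 0.3 µg/mL; score merges spot fluorescence near 667 nm with signal-to-noise over triplicate slides.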 The conditions noted are these: probe aLAP1, fluorescence, higher = more signal.
Test [18] has as its system Sam68 (KHDRBS1). In words: Sam68 small-molecule binders, primary screen, biochemical, small-molecule microarray, 635 nm fluorescence (AID 1125).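 Further: score merges 667 nm channel intensity with signal to noise over triplicate slides.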 The conditions noted are these: small-molecule microarray binding, higher = more signal.
The test system of test [19] is Chordin-like protein 2 (CHRDL2). The test is described as follows: CHRDL2 small-molecule binders, primary screen, biochemical, small-molecule microarray, 635 nm fluorescence (AID 1126).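 Further: printed compound slides probed with Chrdl2 protein at 4 µg/mL for 1 h at 4 C; score merges 667 nm emission intensity with signal to noise over three replicate slides.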 The conditions noted are these: small-molecule microarray binding, fluorescence 635 nm; higher = more signal.
For test [20], the target named is Concanavalin-A (Canavalia ensiformis) (UniProt P02866). In words: ConA small-molecule binders, primary screen, artefact control for SMM control protein annotation, biochemical, small-molecule microarray, Alexa647 label, 635 nm (AID 1127).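 Further: z combines 667 nm emission intensity with signal-to-noise across three replicate slides.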 To be noted: ConA-A647 binding fluorescence, higher = more signal.
Chain of Concanavalin-A (Canavalia ensiformis) (P02866 whole entry, looked up): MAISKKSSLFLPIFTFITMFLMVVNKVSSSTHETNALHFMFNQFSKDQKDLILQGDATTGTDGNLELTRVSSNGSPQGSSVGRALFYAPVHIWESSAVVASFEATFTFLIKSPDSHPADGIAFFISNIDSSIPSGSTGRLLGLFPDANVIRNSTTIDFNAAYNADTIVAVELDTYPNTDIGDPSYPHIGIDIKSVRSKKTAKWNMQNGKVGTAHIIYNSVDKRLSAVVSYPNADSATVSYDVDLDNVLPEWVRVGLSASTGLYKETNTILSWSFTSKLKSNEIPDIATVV

These results are taken from PubChem BioAssay.

Active and inactive are the calls of the source.

Chain of Albumin (Bos taurus) (P02769 whole entry, looked up): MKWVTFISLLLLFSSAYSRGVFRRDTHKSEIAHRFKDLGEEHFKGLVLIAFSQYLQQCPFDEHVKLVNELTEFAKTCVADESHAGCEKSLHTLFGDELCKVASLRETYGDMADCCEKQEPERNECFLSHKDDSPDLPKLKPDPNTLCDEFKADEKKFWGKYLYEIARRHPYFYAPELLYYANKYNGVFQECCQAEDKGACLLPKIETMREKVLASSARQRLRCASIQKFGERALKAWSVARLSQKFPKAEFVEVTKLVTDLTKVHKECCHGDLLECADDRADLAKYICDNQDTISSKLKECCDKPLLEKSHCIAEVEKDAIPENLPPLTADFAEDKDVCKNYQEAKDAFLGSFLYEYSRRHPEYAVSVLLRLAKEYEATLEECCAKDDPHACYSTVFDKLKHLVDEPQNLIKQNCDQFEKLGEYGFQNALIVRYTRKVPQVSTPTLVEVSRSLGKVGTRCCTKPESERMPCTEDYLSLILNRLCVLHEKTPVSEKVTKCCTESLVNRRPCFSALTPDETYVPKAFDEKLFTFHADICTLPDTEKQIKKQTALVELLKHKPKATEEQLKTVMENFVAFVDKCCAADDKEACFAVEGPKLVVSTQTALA
Chain of Torsin-1A-interacting protein 1 (Homo sapiens) (Q5JTV8 whole entry, looked up): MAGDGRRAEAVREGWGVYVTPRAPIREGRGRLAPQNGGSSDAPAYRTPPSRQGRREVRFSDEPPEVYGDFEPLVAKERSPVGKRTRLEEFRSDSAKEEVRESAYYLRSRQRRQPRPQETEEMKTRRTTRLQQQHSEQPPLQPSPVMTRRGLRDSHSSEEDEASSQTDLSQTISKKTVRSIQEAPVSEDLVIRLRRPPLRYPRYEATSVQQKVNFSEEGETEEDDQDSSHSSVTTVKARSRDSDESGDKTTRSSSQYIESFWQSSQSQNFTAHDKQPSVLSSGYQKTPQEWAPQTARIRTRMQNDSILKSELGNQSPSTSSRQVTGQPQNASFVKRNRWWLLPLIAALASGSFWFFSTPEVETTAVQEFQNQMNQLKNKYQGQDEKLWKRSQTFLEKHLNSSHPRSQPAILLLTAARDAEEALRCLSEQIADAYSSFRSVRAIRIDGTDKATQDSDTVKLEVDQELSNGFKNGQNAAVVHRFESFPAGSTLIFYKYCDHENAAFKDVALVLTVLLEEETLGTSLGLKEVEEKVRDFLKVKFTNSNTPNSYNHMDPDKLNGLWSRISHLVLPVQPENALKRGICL

Regarding `Cc1ccc(S[C@]2(C(=O)O)CC(=O)N(C(C)C)[C@@H]2c2ccc(CO)cc2)cc1`, the composite z-score in test [1] was 0.253; in test [3], -0.193; in test [4], -0.0058; in test [5] it was -0.529; in [6], -0.12; in test [7] it was 0.216. For the same compound, the composite z-score in test [8] was -0.294; in test [9], 1.42; in test [10] it was 0.644; in [11] it was 0.07; in test [13], -0.139; in test [14] it was -0.107. Also, the composite z-score is 0.648 in test [15]; -0.216 in [16]; 1.14 in [17]; 0.462 in [18]; -0.215 in test [19]; 0.394 in test [20]. The z-score in test [2] is -0.625. Moreover, the composite Z-score in [12] is 0.264 (inactive).

As for `[N-]=[N+]=NCc1ccccc1[C@@H]1OC(c2ccc(OCCCO)cc2)=N[C@]1(CCS(=O)(=O)c1ccccc1)C(=O)N1CCCCC1`, the composite z-score was 1.48 in [1]; 0.334 in test [3]; 1.79 in test [4]; 0.415 in [5]; 0.0873 in test [6]; 0.333 in test [7]. For the same compound, the composite z-score is -0.316 in [8]; 1.04 in test [9]; 1.34 in test [10]; 0.997 in [11]; 0.739 in test [13]; -0.124 in test [14]. Moreover, the composite z-score was 0.754 in test [15]; 2.85 in test [16]; 0.475 in test [17]; 1.29 in test [18]; -0.59 in test [19]; 1.17 in test [20]. This compound also showed a z-score in [2] of -1.87. Further, the composite Z-score in [12] is -0.228 (inactive).

Take `COC(=O)c1c(CC[C@@H](CO)NC(=O)NCCc2c[nH]c3ccccc23)oc(C(=O)Cc2ccccc2)c1C(=O)OC`: the composite z-score in [1] was 0.465; in test [3] it was 0.353; in test [4], -0.103; in test [5], -0.46; in [6], 0.0657; in test [7] it was -0.0011. Also, the composite z-score was -0.33 in test [8]; 0.385 in test [9]; -0.172 in test [10]; 0.0018 in [11]; 0.0842 in test [13]; -0.14 in test [14]. The composite z-score is 0.112 in test [15]; 0.452 in test [16]; -0.161 in [17]; 0.583 in test [18]; 0.149 in test [19]; 0.467 in test [20]. The z-score in [2] was -1.16. For the same compound, the composite Z-score in [12] was -0.326 (inactive).

With `C=C(CCCC)C(=O)CC[C@@H](OC(C)=O)c1ccc(CO)o1`, the composite z-score is 0.0497 in [1]; 0.523 in test [3]; -0.854 in [4]; -1.12 in test [5]; -0.18 in test [6]; -0.206 in test [7]. The composite z-score was 0.0417 in test [8]; 2.04 in test [9]; -0.217 in test [10]; -0.855 in test [11]; -0.0581 in test [13]; -0.108 in [14]. Moreover, the composite z-score in [15] is 0.645; in test [16], 0.423; in [17], -0.0353; in test [18], 0.628; in [19], 0.869; in test [20] it was 0.0313. Also, in test [2], the z-score was -1.21. In addition, the composite Z-score in test [12] is -0.666 (inactive).

Turning to `O=C1C2C=CC(C(O)C=Cc3ccc([N+](=O)[O-])cc3)N(Nc3ccccc3F)C2C(=O)N1c1ccccc1` (stereo not given), the composite z-score in test [1] is 1.47; in [3] it was 0.458; in [4], 1.27; in [5] it was 0.362; in [6], 0.0037; in test [7], 0.166. Moreover, the composite z-score in test [8] is 0.581; in test [9] it was 1.18; in test [10], 1.12; in test [11], 0.868; in [13], 0.127; in [14] it was -0.147. Moreover, the composite z-score in test [15] is 0.651; in test [16] it was 2.31; in test [17], 0.885; in [18], 1.3; in [19], 0.0612; in test [20] it was 1.15. The compound also gave a z-score in [2] of -0.969. Further, the composite Z-score in test [12] was 0.139 (inactive).
